Source: PubChem (National Center for Advancing Translational Sciences (NCATS))
Pf growth 96h = Primary qHTS for delayed death inhibitors of the malarial parasite plastid, 96 hour incubation; P. falciparum luciferase reporter growth, 96 h; Potency, µM (highest dose often 28.7 µM), for the others: top-dose activity change, negative = inhibition, most hits filed as inhibitors; 6.9% of 320,000 active; also: potency is read from the fitted curve at half-maximal effect; % is scaled to controls: 0 for no effect and ±100 for the full control effect
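Cell-based qHTS: luciferase-tagged P. falciparum in erythrocytes (2% hematocrit, 0.05% parasitemia final) incubated with compounds for 96 hours, 37 C, 5% CO2; luciferase detection reagent then added and luminescence measured.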
NS1 function inh = qHTS Assay for Inhibitors of Influenza NS1 Protein Function. Potency, µM (highest dose often 46.1 µM), inactives show at the top dose activity, positive = more growth. 0.4% of 270,000 active; calls by dose curve; also: potency is read from the fitted curve at half-maximal effect; actives are rising curves; nearly all actives have a fitted effect of over 50% in size
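Growth recovery, yeast-based: influenza A NS1 expressed in S. cerevisiae causes slow growth, and suppressors are detected by OD600. The parent strain without NS1 is used as positive control.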
CHX counter = Cycloheximide Counterscreen for Small Molecule Inhibitors of Shiga Toxin. max response, %. 12% of 300,000 active. AID 2314, 2010. cell reporter, cycloheximide protein synthesis inhibition counterscreen; in the data active = max response mostly above about 13%, no sharp cut-off; inactive = mostly below about 14%; also: read at 38.3 µM for the half of the compounds with a filed dose; 0% is about no effect
Pf growth 48h = Primary qHTS for delayed death inhibitors of the malarial parasite plastid, 48 hour incubation; P. falciparum luciferase growth in erythrocytes, 48 h; Potency, µM (top dose mostly 28.7 µM), without a hit: at the highest dose activity change, negative = inhibition, usual class: inhibitors; 5.9% of 310,000 active; also: potency is read from the fitted curve at half-maximal effect; % is scaled to controls: 0 for no effect and ±100 for the full control effect
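Erythrocytes infected with P. falciparum carrying an integrated firefly luciferase reporter (2% hematocrit, 0.1% parasitemia final) were exposed to compounds in RPMI 1640 with 0.5% Albumax at 37 C, 5% CO2. Growth inhibition was scored as reduced luminescence.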
Shiga inhibitor = A qHTS for Small Molecule Inhibitors of Shiga Toxin; Vero cells, Shiga toxin protein synthesis inhibition reporter; inhibition, % at 38.7 µM; 9.2% of 290,000 active; AID 2315, 2010; in the data active = inhibition mostly above about 28%, no sharp cut-off; inactive = mostly below about 43%; also: 0% is about no effect
Sm TGR inh = qHTS Assay for the Inhibitors of Schistosoma Mansoni Peroxiredoxins | 3% of 360,000 active | Schistosoma mansoni thioredoxin glutathione reductase (TGR), Q962Y6 | purified TGR, DTNB reduction, TNB absorbance 405 nm | Potency, µM (highest dose often 114 µM), for the others: at the top dose activity change, negative = inhibition, most hits filed as inhibitors; also: potency is read from the fitted curve at half-maximal effect; % is scaled to controls: 0 for no effect and ±100 for the full control effect; nearly all actives have a fitted effect of over 60% in size
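Kinetic colorimetric format: TGR-catalysed, NADPH-driven DTNB reduction monitored via TNB absorbance. Enzyme dispensed at 20 nM; compound exposure 15 min at room temperature before reaction start.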
An asterisk follows results filed as active; i = inactive; ? = inconclusive; nt = not tested or not shown. An excerpt weighted towards active compounds, which were near 21% of everything screened. Unless noted, calls follow the shape of the dose curve; as a rule, active = well fitted curve in the direction sought with a large enough effect; inconclusive = small, poorly fitted or top-dose-only effect, or another doubt; inactive = no such curve, though single readings can be large; an effect the other way counts as inactive or inconclusive.

SMILES | Pf growth 96h | NS1 function inh | CHX counter | Pf growth 48h | Shiga inhibitor | Sm TGR inh
O=C(Nc1ccc2c(c1)OCO2)C1(S(=O)(=O)c2ccc(Cl)cc2)CC1 | 1.85µM* | -6.2% | 18.2 | -0.7% | 35.7 | 10.6%
CC(=O)Nc1ccc(OCC(O)Cn2nc(C)c(C)c2C)cc1 (centres undefined) | 10.4µM* | 5.2% | -5.1 | 17.4% | -6.6 | -27.9%
Cc1ccc(CNC(=S)NC2CCCCC2)cc1 | ? | -58.4% | -1.3 | -13.4% | -2.9 | -27.2%
COc1ccc(/C=C2\N=C(c3ccccc3Cl)NC2=O)cc1 | -2.1% | 11.0% | 33.6* | -3.8% | 48.1 | 12.7%
CC(C)c1ccc(C(=O)NCCCN2CCOCC2)cc1 | 14.2% | 2.1% | 37.1* | 31.7% | 59.6 | 4.6%
CCCN1C(=O)SC(CC(=O)Nc2ccccc2C)C1=O (centres undefined) | -15.1% | -28.8% | 1.2 | 18.6% | -4.6 | -34.6%
O=C(OCC1OC(OC(=O)c2cc(O)c(O)c(OC(=O)c3cc(O)c(O)c(O)c3)c2)[C@@H](OC(=O)c2cc(O)c(O)c(OC(=O)c3cc(O)c(O)c(O)c3)c2)C(OC(=O)c2cc(O)c(O)c(OC(=O)c3cc(O)c(O)c(O)c3)c2)C1OC(=O)c1cc(O)c(O)c(OC(=O)c2cc(O)c(O)c(O)c2)c1)c1cc(O)c(O)c(OC(=O)c2cc(O)c(O)c(O)c2)c1 (some centres undefined) | 3.01µM* | nt | nt | 3.38µM* | nt | nt
O=c1c2cc([N+](=O)[O-])ccc2nc2n1CCCC2 | 439.8% | 2.5% | -1.1 | nt | -5.4 | -27.8%
COCCN=c1scc(C)n1/N=C/C1CC2C=CC1C2 (centres undefined) | ? | nt | 12.7* | ? | 54.8 | -14.3%
Cc1cc(F)ccc1NC(=O)C(c1ccccc1)N1Cc2ccccc2C1=O (centres undefined) | nt | nt | nt | nt | nt | 7.6%
CCN1CCCC1CNC(=O)c1cc2c(C)nc3ccccc3c2o1 (centres undefined) | ? | 4.6% | 3.0 | 9.28µM* | 20.7 | -4.4%
Cc1ccc(CCN2CCN=C2Nc2ccccc2)cc1 | 47.1% | nt | nt | ? | nt | -0.8%
O=C1C(Cl)=C(NCC2CCCO2)C(=O)N1C1CCCCC1 (centres undefined) | ? | -7.4% | 6.7 | ? | -6.0 | -18.7%
O=C(N[C@@H](Cc1ccccc1)C(=O)O)c1cccnc1 | 2.94µM* | ? | -9.1 | nt | -4.9 | 3.2%
CCCCCCCCC(=O)NNC(=O)c1c(O)c2ccccc2n(CCC)c1=O | 72.7% | nt | 6.8 | 20.5% | 10.0 | 17.3%
COc1ccc(CCNC(=O)C23CN(Cc4ccccc4)CC2C(c2cccc([N+](=O)[O-])c2)=NO3)cc1 (centres undefined) | ? | 1.6% | 5.6 | ? | -0.7 | -3.2%
CCCOc1ccccc1/C=C1\SC(N)=NC1=O | 11.7µM* | -8.2% | 1.9 | ? | -7.8 | -17.9%
COc1ccc(-c2nc3ccccc3s2)cc1NC(=O)COc1cccc(C)c1 | nt | nt | 54.0* | nt | 71.2* | -6.0%
CCc1ccc(-c2cc3c(N4CCN(c5ccccc5)CC4)nccn3n2)cc1 | nt | nt | nt | nt | nt | 1.0%
CN(CC(=O)Nc1cccc(S(=O)(=O)N2CCCC2)c1)CC(=O)Nc1ccc(Cl)c(C(F)(F)F)c1 | ? | nt | nt | 14.7µM* | nt | 3.6%
COc1ccc(C2NCCc3c2[nH]c2ccccc32)cc1CSc1nc2ccccc2s1 (centres undefined) | ? | ? | -5.8 | ? | -14.3 | -11.2%
CN(CC(=O)Nc1cccc(F)c1)C(=O)c1cccnc1Sc1ccccc1Cl | 20.8% | nt | nt | ? | nt | 0.6%
O=C(CCNc1cccc(C(F)(F)F)c1)c1ccco1 | nt | -27.2% | 21.1 | -9.4% | 61.7 | 3.55µM*
O=C(Nc1ccccc1F)C(=O)Nc1cccc2ccccc12 | ? | 4.8% | 28.4* | 104.7% | nt | 8.7%
CCCCNC(=O)c1ccc(CS(=O)(=O)c2ccc(C)cc2)o1 | 36.2% | -4.8% | -2.6 | 21.8% | 12.1 | 44.7µM*
SMILES | Pf growth 96h | NS1 function inh | CHX counter | Pf growth 48h | Shiga inhibitor | Sm TGR inh
O=C(NC1=NCCS1)C1CCCCC1 | ? | nt | 10.2 | 180.8% | 12.8 | 0.0%
Cc1cccc(CC(C)NC(=O)c2cc(COc3ccc(F)cc3F)on2)n1 (centres undefined) | -15.6% | -19.0% | 49.1* | 17.8% | 45.3* | 8.4%
COc1ccc(CNC(=O)c2ccc(N3CCCC3)c(NC(=O)NCc3ccc(C)cc3)c2)cc1 | nt | nt | nt | nt | nt | -4.4%
Cc1ccc(-n2ncc3c(NCc4ccc5c(c4)OCO5)ncnc32)c(C)c1 | -0.2% | -6.7% | -2.9 | ? | -6.6 | -23.2%
Cc1cc(C)cc(C(=O)NC(=S)Nc2ccc3c(c2)OCCO3)c1 | 0.928µM* | 0.1% | 31.5* | 145.4% | 73.7* | -27.9%
O=C(N/N=C/c1cccc(F)c1)c1c(O)c2c([nH]c1=O)CCCC2 | 85.6% | 21.3% | 25.8* | 84.3% | 35.9* | -5.2%
COC(=O)c1cc(-c2ccc(OC)c(OC)c2)n[nH]1 | -28.8% | -9.6% | 0.8 | nt | -3.0 | -12.7%
O=C(CCCc1ccccc1)Nc1ccc(S(=O)(=O)N2CCOCC2)cc1 | 10.4µM* | -8.8% | 7.6 | ? | 1.2 | 1.4%
Cc1ccc(C(=O)NC(=S)Nc2ccc(-c3ccc(CO)o3)cc2)cc1 | 34.0% | nt | 29.1 | -10.7% | 50.7 | ?
COc1ccc(C2C(C(=O)/C=C/c3ccco3)=C(O)C(=O)N2CCN2CCOCC2)cc1 (centres undefined) | -15.2% | nt | 6.0 | ? | 12.9 | 14.1µM*
O=C(NCc1ccco1)c1ccccc1-c1nc(-c2ccccc2)no1 | 51.4% | -9.2% | 11.3 | nt | 17.4 | 6.2%
COc1ccccc1-c1nnc(NC(=O)OCC(C)C)s1 | 204.6% | -7.7% | -1.8 | 69.0% | -9.1 | 1.5%
O=C(NCCc1ccccc1)c1cccnc1 | 186.9% | -7.2% | 37.1* | nt | 63.0* | 3.0%
CCOc1ccc(N(CC(=O)NN=C2CCN(C)CC2)S(=O)(=O)c2ccc(Br)cc2)cc1 | 14.7µM* | ? | 14.5 | -3.1% | 1.1 | -6.0%
CCOC(=O)c1cn(-c2ccccc2)nc1-c1cccnc1 | ? | -20.6% | 36.6* | 83.4% | 50.2* | -1.2%
